ADAM17 inh: ADAM17 inhibition, QFRET primary screen; 370,000 compounds, 0.83% hits; recombinant ADAM17, EDANS/DABCYL FRET peptide cleavage; inhibition, % at 6.95 µM; P78536; AID 720648;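 active = inhibition above the mean of compounds lying between control limits plus 3 SD, set per campaign, cut at about 8.5% in these data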;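 note: 0% = DMSO-only wells as the low control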
proKLK7 act: activates the human kallikrein-7 zymogen. purified proKLK7, EDANS-DABCYL substrate fluorescence; 100% is mature enzyme control, 0% vehicle. activation, % at 7 µM. 370,000 compounds, 0.9% hits. AID 652039;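 active = activation above the mean of all tested compounds plus 3 SD, computed per campaign excluding outliers beyond control limits, cut at about 13% in these data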
Target sequence (P49862 whole entry, looked up): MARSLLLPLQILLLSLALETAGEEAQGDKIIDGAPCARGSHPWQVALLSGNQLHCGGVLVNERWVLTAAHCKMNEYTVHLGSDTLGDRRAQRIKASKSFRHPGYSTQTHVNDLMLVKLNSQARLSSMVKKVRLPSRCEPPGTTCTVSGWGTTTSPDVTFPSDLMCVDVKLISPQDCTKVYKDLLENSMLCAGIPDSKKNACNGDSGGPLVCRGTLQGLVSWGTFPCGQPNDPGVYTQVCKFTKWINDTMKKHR
ADAM10 inh: inhibits human ADAM10; AID 720582; inhibition, % at 7 µM; recombinant ADAM10, EDANS/DABCYL FRET peptide cleavage, 3 h; 370,000 compounds, 0.62% hits; O14672;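 active = inhibition above a per-campaign cutoff equal to the mean of compounds falling between control-based bounds plus 3 SD, cut at about 20% in these data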;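 note: 0% = DMSO wells while the 100% control is not disclosed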
V-ATPase pHluor: regulators of yeast V-ATPase proton transport | S. cerevisiae, pHLuorin cytosolic pH fluorescence | response, % at 10 µM | 350,000 compounds, 0.37% hits; in the data active = response mostly above about 7.3%, no sharp cut-off; inactive = mostly below about 5.4%; note: actives read high
ADAM10 ctr: counter-screen for ADAM17 exosite inhibitors: inhibitors of human ADAM10. recombinant ADAM10, EDANS/DABCYL FRET peptide cleavage, 3 h. shares compounds with ADAM17 inh. AID 743256. inhibition, % at 6.95 µM. 2,900 compounds, 47% hits;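 active = mean inhibition over the triplicate runs exceeds the activity threshold set in the earlier primary screen, cut at about 20% in these data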;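 note: 0% = DMSO wells and 100% = marimastat wells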
ADAM17 confirm: human ADAM17 inhibition, confirmation | inhibition, % at 6.95 µM | AID 743257 | 2,900 compounds, 65% hits | shares compounds with ADAM17 inh | recombinant ADAM17, EDANS/DABCYL QFRET peptide cleavage;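 active = mean inhibition across replicates above the hit cutoff set in the primary screen, cut at about 8.5% in these data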;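 note: 0% = DMSO wells and 100% = marimastat wells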
* = called active by the depositor; i = inactive; / = no result given. A selection: hits, their analogues and other compounds. The true share with any hit is near 2.3%.

SMILES	ADAM17 inh	proKLK7 act	ADAM10 inh	V-ATPase pHluor	ADAM10 ctr	ADAM17 confirm
CCc1cc2c(=O)c(-c3nc4ccccc4n3C)coc2c(CN2CCOCC2)c1O	-12	2	-45	6	/	/
O=C(NNC(=O)C1CCC1)c1ccccc1F	9.9*	0	1	1	-1	2
CCC(C(=O)O)N1C(=O)/C(=C/c2cccn2C)SC1=S (stereo not given)	8.8*	0	19	1	17	12*
Cc1cccc(NC(=S)N=Nc2c(O)[nH]c3ccccc23)c1	9.9*	-1	15	2	27*	13*
COc1ccc(Cn2cc3c(-c4ccc(F)cc4)nnc-3c3cc(OC)c(OC)cc32)cc1	-72	-35	-347	0	/	/
COc1ccc(Cn2c(SC)nc3ccccc32)cc1[N+](=O)[O-]	8.7*	0	16	-5	10	2
Cc1noc(C)c1C(=O)N1CCC(n2nnc3ncccc32)CC1	1	0	-2	/	/	/
COC(=O)c1cc2oc(C)cc2n1CC(=O)Nc1cc(C)cc(C)c1	9.6*	5	8	0	-17	-6
CC(C)CN(C(=O)COC(=O)CCC(=O)c1ccc(F)cc1)c1c(N)n(Cc2ccccc2)c(=O)[nH]c1=O	13*	0	6	-3	3	4
COC(=O)c1cc(C(=O)OC)n(Cc2ccc(C)cc2)c1C	9.2*	0	7	-1	0	3
O=C(c1ccco1)N1CCC(c2nc3c(nnn3Cc3ccccc3Cl)c(=O)[nH]2)CC1	-1	0	-7	0	/	/
CCCCN1CC[C@H](C)Oc2cc(Br)ccc2S1(=O)=O	3	0	5	/	/	/
COC(=O)CN1C(c2ccc(Cl)cc2)=Nc2ccc(Cl)cc2C1c1ccccc1 (stereo not given)	9.0*	0	12	2	23*	13*
O=C1/C(=C/C=C/c2ccccc2)Oc2c1ccc(O)c2CN1CCN(CCO)CC1	-28	-1	-63	-4	/	/
Cc1ccccc1C(=O)n1ccc2ccc(-c3ccc4ccn(Cc5ccc(C#N)cc5)c4c3)cc21	-12	-5	-41	/	/	/
COc1ccc(OC)c(C2C(C(N)=O)=C(C)Nc3nc(-c4cccc(Cl)c4)nn32)c1 (stereo not given)	9.3*	1	-1	4	10	6
O=[N+]([O-])c1ccc(C(O)C(CO)NC(=S)Nc2ccccc2)cc1 (stereo not given)	8.8*	0	13	1	-6	-3
CC(O)(c1ccc(F)c(F)c1)c1nc(-c2ccncc2)cs1 (stereo not given)	-4	0	-8	/	/	/
Cc1c(Cl)c([N+](=O)[O-])nn1CC(=O)NC12CC3CC(CC(C3)C1)C2	11*	1	16	2	-5	2
O=c1[nH][nH]c(-c2ccccc2)c1C=Nc1ccc(C(F)(F)F)cc1	13*	0	13	2	14	7
Cc1ccc(C(=O)NCCNc2ccc([N+](=O)[O-])cc2C(F)(F)F)cc1	8.8*	0	14	2	20*	12*
COC(=O)c1cccc(C(=O)N2CCCC(Nc3ccc(C)c(C)c3)C2)c1 (stereo not given)	11*	0	10	6	18	7
CC(C)CN1C(=O)C[C@@]2(C(=O)N(C)c3ccc(NS(=O)(=O)C4CCCCC4)cc32)C1c1ccccc1 (stereo not given in full)	-1	0	1	/	/	/
O=C(c1ccccc1F)N1C(=O)c2cccc3cccc1c23	-10	8	-27	5	/	/
O=Nc1ccc(Br)cn1	-8	1	-16	/	/	/
SMILES	ADAM17 inh	proKLK7 act	ADAM10 inh	V-ATPase pHluor	ADAM10 ctr	ADAM17 confirm
CCOC(=O)C1(C)NC(c2cccs2)C2C(=O)N(c3ccc(C)cc3)C(=O)C21 (stereo not given)	-1	1	0	-3	/	/
O=C(NC1CCN(Cc2ccccc2)CC1)c1ccc(Cn2c(=S)[nH]c3ccc(N4CCOCC4)cc3c2=O)cc1	-27	-7	-57	-4	/	/
CCc1nc(SCc2ccc(OCC(C)C)cc2)n[nH]1	10*	0	20*	1	15	7
CC(C)(C)S(=O)N1C[C@@H]2CC(=O)C(c3ccccc3)=C2[C@H]1CCO (stereo not given in full)	0	1	-14	/	/	/
CC(C)(C)NS(=O)(=O)c1ccc(CCC(=O)NCc2ccc3c(c2)OCO3)cc1	9.0*	0	5	-2	8	7
C[C@H](CO)N1C[C@H](C)[C@@H](CN(C)S(=O)(=O)c2ccc(F)cc2)Oc2ccc(NC(=O)Nc3ccc(C(F)(F)F)cc3)cc2C1=O	9.0*	0	26*	-3	37*	19*
CC(c1ccccc1)N1CC[C@H]2C=CC[C@@H](C(=O)Nc3cccc(Cl)c3)[C@H]2C1=O (stereo not given in full)	-1	/	0	/	/	/
O=C(NC(NC(=S)Nc1c(Cl)cccc1Cl)C(Cl)(Cl)Cl)OCc1ccccc1 (stereo not given)	12*	0	14	-1	33*	16*
COc1ccc(-c2ccc3c(n2)CCCN3S(=O)(=O)c2cccs2)cc1	-14	-1	-75	/	/	/
O=C(COC(=O)/C=C/c1ccc(Cl)cc1)NC(=O)NCc1ccccc1	9.9*	0	-6	3	26*	15*
CC1(c2nnnn2-c2ccc(F)cc2)CCCC(=O)N1CCc1c[nH]c2ccccc12 (stereo not given)	-1	0	2	/	/	/
CN1CC=C(c2ccc(C(F)(F)F)cc2)N(c2ccc(Br)cc2)C1=O	5	0	8	/	/	/
CC1(c2nnc(-c3cccc(Cl)c3)o2)CC(c2ccc(F)cc2)=NO1 (stereo not given)	11*	0	10	-5	-3	3
Oc1cccc(Nc2c3ccccc3nc3ccccc23)c1	-471	2	i	4	/	/
COc1ccc(C2=Nc3ccc(C)cc3C(c3ccccc3)N2CC(=O)NN)cc1 (stereo not given)	-3	0	-1	2	/	/
CS/C(=C\[N+](=O)[O-])Nc1ccc(Cl)cc1	12*	0	16	19	2	1
C[C@@H]1CN([C@H](C)CO)C(=O)c2cc(NS(=O)(=O)c3ccc(F)cc3)ccc2O[C@@H]1CN(C)Cc1ccc(Cl)c(Cl)c1	9.6*	0	14	3	39*	19*
COC(=O)[C@H](CC(C)C)N1Cc2nnn(Cc3ccc(C)cc3)c2-c2cc(F)ccc2S1(=O)=O	10*	1	14	/	18	14*
O=C1N[C@H](Cc2ccccc2)COC(=O)[C@H](Cc2ccc(F)cc2)CC/C=C/C[C@H]1CC(=O)N(CCO)Cc1ccccc1	8.7*	1	7	3	21*	11*
CC(C)C[C@@H](CCCc1ccccc1)CCC(=O)N(c1ccccc1)c1ccccc1	-4	0	-14	/	/	/
CCC(CC)C(=O)Nc1c2c(nn1-c1ccc(OC)cc1)CS(=O)C2 (stereo not given)	8.7*	-1	8	1	19	8
